TDP1 cell CPT – qHTS for Inhibitors of human tyrosyl-DNA phosphodiesterase 1 (TDP1): qHTS in cells in presence of CPT | Potency, µM (doses to about 46.2 µM), inactives show top-dose activity change, negative = growth inhibition, usual class: inhibitors | hit rate 12% among 420,000 | chicken DT40 Tdp1-/-;hTDP1 cells + 20 nM CPT, ATP luminescence, 48 h; note: potency is the fitted concentration of half-maximal effect; nearly all actives have a fitted effect of over 55% in size
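Chicken DT40 Tdp1-/- cells stably complemented with human TDP1 were seeded at 400 cells/well in medium containing 20 nM camptothecin, exposed to pin-transferred compounds, and grown at 37 °C for at least 48 hr. Viability was read as ATP luminescence.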
IL-1B inflam inh – qHTS for Inhibitors of Inflammasome Signaling: IL-1-beta AlphaLISA Primary Screen | THP-1 LPS/ATP IL-1B secretion, AlphaLISA, 16 h; active compounds read low | activity change, % at 57.5 µM | hit rate 4.7% among 360,000 | AID 743279, 2014; in the data active = activity change below about -50%; inconclusive = mostly about -30% to -49%
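THP-1 cells pretreated 1 hr with compounds (up to 57.5 uM final), then stimulated with LPS (250 ng/mL final) plus ATP (1.25 mM final); secreted IL-1B measured by AlphaLISA after 16 hr, decreased signal indicating inhibition.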
TDP1 block – qHTS Assay for Inhibitors of Tyrosyl-DNA Phosphodiesterase (TDP1); Tyrosyl-DNA phosphodiesterase 1 (Homo sapiens), Q9NUW8; AID 485290, 2010; hit rate 0.28% among 350,000; Potency, µM (titrated, usually from 130 µM), without a hit: at the top dose activity change, negative = inhibition, actives largely listed as inhibitors; recombinant TDP1, AlphaScreen DNA substrate cleavage; note: potency is the fitted concentration of half-maximal effect; nearly all actives have a fitted effect of over 40% in size
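Tdp1 1 nM final; 15 min RT w/ cpd; substrate 15 nM, 5 min; beads 10 ug/ml, 10 min; AlphaScreen read. Neg ctrl: no enzyme.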
CtBP-E1A blk – qHTS Assay for Inhibitors of the CtBP/E1A Interaction; CtBP / adenovirus E1A interaction (AlphaScreen); AlphaScreen GST-E1A/His-CtBP binding, 1536-well; active compounds read low; activity change, % (concentration not given with the values); hit rate 0.49% among 340,000; in the data active = activity change below about -65%; inconclusive = mostly about -30% to -63%
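GST-E1A and His-tagged CtBP (125 nM each as 5X stock) were preincubated with pin-transferred compound for 2 h at 37 °C in the dark, then glutathione donor and nickel acceptor beads were added for 1 h before AlphaScreen reading.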
Six1-Eya2 blk – qHTS Assay for Inhibitors of the Six1/Eya2 Interaction | Homeobox protein SIX1 (Homo sapiens) + Protein phosphatase EYA2 (Homo sapiens), … | AlphaScreen GST-Six1/His-Eya2 binding, biochemical; active compounds read low | activity change, % (concentration not given with the values) | hit rate 0.56% among 360,000; in the data active = activity change below about -65%; inconclusive = mostly about -30% to -63%
Target sequence (O00167 whole entry, looked up): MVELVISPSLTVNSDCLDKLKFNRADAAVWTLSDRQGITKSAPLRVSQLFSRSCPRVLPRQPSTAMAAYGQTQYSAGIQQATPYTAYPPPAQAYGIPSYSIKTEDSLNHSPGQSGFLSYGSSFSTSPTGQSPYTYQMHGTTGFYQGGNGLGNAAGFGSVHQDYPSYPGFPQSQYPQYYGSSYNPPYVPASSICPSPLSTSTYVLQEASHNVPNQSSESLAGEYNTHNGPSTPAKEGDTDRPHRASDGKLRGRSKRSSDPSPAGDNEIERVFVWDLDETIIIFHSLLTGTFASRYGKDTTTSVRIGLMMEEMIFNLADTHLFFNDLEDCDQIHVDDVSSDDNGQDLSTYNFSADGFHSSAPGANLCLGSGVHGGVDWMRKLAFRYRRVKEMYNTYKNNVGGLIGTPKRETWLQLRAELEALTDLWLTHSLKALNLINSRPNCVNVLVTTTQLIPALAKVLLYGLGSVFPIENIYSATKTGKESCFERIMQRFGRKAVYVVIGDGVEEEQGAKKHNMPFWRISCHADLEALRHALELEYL
Target sequence (Q15475 whole entry, looked up): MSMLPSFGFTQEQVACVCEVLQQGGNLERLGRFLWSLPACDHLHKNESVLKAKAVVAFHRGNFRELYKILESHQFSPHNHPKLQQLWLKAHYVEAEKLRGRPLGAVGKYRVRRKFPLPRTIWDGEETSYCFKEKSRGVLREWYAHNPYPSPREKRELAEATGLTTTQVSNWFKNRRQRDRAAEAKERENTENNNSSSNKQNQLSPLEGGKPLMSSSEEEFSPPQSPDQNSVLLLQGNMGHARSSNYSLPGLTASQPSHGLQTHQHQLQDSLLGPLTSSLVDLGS
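Six1/Eya2 binding was read as AlphaScreen signal after compounds were pinned into GST-Six1 plus His-tagged Eya2 (5X stock 250/500 nM) in pH 8.0 Tris/NaCl/TCEP buffer, beads added, then incubated 1 h, 37 C, dark.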
TDP1 cell noCPT – qHTS for Inhibitors of human tyrosyl-DNA phosphodiesterase 1 (TDP1): qHTS in cells in absence of CPT; DT40 Tdp1-/- hTDP1 cells, no CPT, ATP luminescence, 48 h; Potency, µM (highest dose often 46.2 µM), for inactives: top-dose activity change, negative = growth inhibition, hits mostly inhibitors; hit rate 15% among 420,000; AID 686978, 2013; note: potency is the fitted concentration of half-maximal effect; nearly all actives have a fitted effect of over 55% in size
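Growth kinetics read by CellTiter-Glo luminescence after ≥48 hr at 37 °C. Cells: DT40 Tdp1-/- stably carrying human TDP1, 400 per well, compound exposure in the absence of CPT (DMSO vehicle).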
Numbers without * were called inactive; [ ] = remark or other dose. An excerpt weighted towards active compounds, which were near 18% of everything screened. Unless noted, calls come from the whole dose curve; as a rule, active = well fitted curve in the direction sought with a large enough effect; inconclusive = small, poorly fitted or top-dose-only effect, or another doubt; inactive = no such curve, though single readings can be large; an effect the other way counts as inactive or inconclusive. % is set by controls: 0 for no effect and ±100 for the full control effect.

Results for COc1ccc(Nc2c3c(nc4ccccc24)CCC3)c(OC)c1 ?
TDP1 cell CPT: 15µM*; IL-1B inflam inh: inconclusive; CtBP-E1A blk: -6; Six1-Eya2 blk: -14; TDP1 cell noCPT: 16µM*

Results for Cc1cc2cc(CNC(=S)NCc3ccccc3)ccc2n1C ?
TDP1 cell CPT: 0%; IL-1B inflam inh: -11; TDP1 block: 7%; CtBP-E1A blk: inconclusive; Six1-Eya2 blk: -22; TDP1 cell noCPT: -28%

How did CC(=O)c1ccc(NC(=S)NCCc2ccc(S(N)(=O)=O)cc2)cc1 do in these assays?
TDP1 cell CPT: -26%; IL-1B inflam inh: -25; TDP1 block: 3%; CtBP-E1A blk: -23; Six1-Eya2 blk: -10; TDP1 cell noCPT: inconclusive

Results for CCOc1cc(N2C(=O)CC3CS(=O)(=O)CC32)c(OCC)cc1NC(=O)c1ccccc1 (stereo unspecified) ?
TDP1 cell CPT: inconclusive; IL-1B inflam inh: 21; TDP1 block: 4%; CtBP-E1A blk: 0; Six1-Eya2 blk: 8; TDP1 cell noCPT: 21µM*

Results for Cc1nc(Nc2ccc(S(N)(=O)=O)cc2)sc1-c1ccccc1 ?
TDP1 cell CPT: inconclusive; IL-1B inflam inh: -80*; CtBP-E1A blk: -3; Six1-Eya2 blk: -13; TDP1 cell noCPT: 18µM*

What do the screens show for `CCOc1ccccc1NC(=O)c1cc(S(=O)(=O)N2CCOCC2)cn1C`?
TDP1 cell CPT: 5%; TDP1 block: -4%; TDP1 cell noCPT: -2%

Results for CCOc1cccc(C(=O)NC(=S)Nc2ccccc2)c1 ?
TDP1 cell CPT: inconclusive; IL-1B inflam inh: 14; TDP1 block: 3%; CtBP-E1A blk: 3; Six1-Eya2 blk: -12; TDP1 cell noCPT: inconclusive

Results for O=C(COc1ccccc1)Nc1nc(-c2ccncc2)cs1 ?
TDP1 cell CPT: 21µM*; IL-1B inflam inh: 37; TDP1 block: 4%; CtBP-E1A blk: -24; Six1-Eya2 blk: 4; TDP1 cell noCPT: 16µM*

What do the screens show for `CCOC(=O)c1c(NC(=O)COC(=O)c2nc(Cl)ccc2Cl)sc(C(=O)NC)c1C`?
TDP1 cell CPT: -5%; IL-1B inflam inh: 8; TDP1 block: -9%; CtBP-E1A blk: 0; Six1-Eya2 blk: -8; TDP1 cell noCPT: -27%

How did CCc1ccc(NC(=O)CSc2nc3ncccc3[nH]2)cc1 do in these assays?
TDP1 cell CPT: inconclusive; TDP1 block: 2%; TDP1 cell noCPT: 13µM*

What do the screens show for `CCN(CC)c1ccc(NC(=O)c2c(C)noc2C)cc1`?
TDP1 cell CPT: -2%; IL-1B inflam inh: -11; TDP1 block: 3%; CtBP-E1A blk: 4; Six1-Eya2 blk: -3; TDP1 cell noCPT: 12%

What do the screens show for `Cc1noc(C)c1NC(=O)N(C)C[C@H]1OCc2cnnn2CCCC(=O)N([C@@H](C)CO)C[C@H]1C`?
TDP1 cell CPT: 1%; IL-1B inflam inh: 19; CtBP-E1A blk: 2; Six1-Eya2 blk: 1; TDP1 cell noCPT: -21%

What do the screens show for `FC(F)(F)c1ccc(N/N=C/c2cccnc2)nc1`?
TDP1 cell CPT: -23%; IL-1B inflam inh: -97*; CtBP-E1A blk: 3; Six1-Eya2 blk: 6; TDP1 cell noCPT: inconclusive

Results for Cc1ccc(C)c(-c2nnc(NC(=O)c3ccc([N+](=O)[O-])o3)o2)c1 ?
TDP1 cell CPT: 15µM*; IL-1B inflam inh: -10; CtBP-E1A blk: 6; Six1-Eya2 blk: -1; TDP1 cell noCPT: 15µM*

Results for CC(C)(C)NC(=O)Cn1c(SCC(N)=O)nc2ccccc21 ?
TDP1 cell CPT: 26µM*; IL-1B inflam inh: -1; TDP1 block: 2%; CtBP-E1A blk: 0; Six1-Eya2 blk: -3; TDP1 cell noCPT: inconclusive

Results for NC(=O)c1nsc(C(=O)N(Cc2cccnc2)C(C(=O)NCc2ccc(F)cc2)c2ccc(F)cc2)c1N (stereo unspecified) ?
TDP1 cell CPT: -28%; IL-1B inflam inh: -55*; TDP1 block: 12%; CtBP-E1A blk: -3; Six1-Eya2 blk: 8; TDP1 cell noCPT: -25%

What do the screens show for `O=C(NN1C(=O)c2ccc3c4c(ccc(c24)C1=O)CC3)c1ccc(Br)cc1`?
TDP1 cell CPT: inconclusive; IL-1B inflam inh: -3; TDP1 block: 5%; CtBP-E1A blk: -8; Six1-Eya2 blk: 5; TDP1 cell noCPT: -23%

What do the screens show for `COc1ccc2c(COC(=O)CCS(=O)(=O)c3ccc(C)cc3)cc(=O)oc2c1`?
TDP1 cell CPT: 5%; IL-1B inflam inh: 6; TDP1 block: -10%; CtBP-E1A blk: 0; Six1-Eya2 blk: 17; TDP1 cell noCPT: -5%

Results for CCOc1ccc(NS(=O)(=O)c2cnc(Cl)c(Cl)c2)cc1 ?
TDP1 cell CPT: inconclusive; IL-1B inflam inh: -99*; TDP1 block: 0%; CtBP-E1A blk: 0; Six1-Eya2 blk: 0; TDP1 cell noCPT: inconclusive

Results for CC1(C)OC(=O)N(CC(=O)Nc2ccccc2)C1(C)O (stereo unspecified) ?
TDP1 cell CPT: inconclusive; IL-1B inflam inh: -4; TDP1 block: 0%; CtBP-E1A blk: 5; Six1-Eya2 blk: 4; TDP1 cell noCPT: inconclusive

What do the screens show for `O=C1CC[C@@H](OCc2ccccc2)CCN1CC[C@H](Sc1ccccc1)c1ccccc1`?
TDP1 cell CPT: 16µM*; IL-1B inflam inh: 21; CtBP-E1A blk: 7; Six1-Eya2 blk: 2; TDP1 cell noCPT: 18µM*

Results for CSc1nnc(-c2cc3c(-c4ccccc4)nn(C)c3s2)n1C ?
TDP1 cell CPT: inconclusive; IL-1B inflam inh: inconclusive; TDP1 block: -2%; CtBP-E1A blk: -74*; Six1-Eya2 blk: -74*; TDP1 cell noCPT: 23µM*

What do the screens show for `CCOc1ccc2nc(N3CCC(C(=O)NCCCN4CCOCC4)CC3)sc2c1`?
TDP1 cell CPT: -3%; IL-1B inflam inh: -66*; CtBP-E1A blk: -3; Six1-Eya2 blk: 6; TDP1 cell noCPT: inconclusive

How did CC(C)[C@H](NC(=O)NCc1ccc(F)cc1)C(=O)O do in these assays?
TDP1 cell CPT: 4%; IL-1B inflam inh: 5; Six1-Eya2 blk: 6; TDP1 cell noCPT: -4%

How did COc1cc(OC)c2c(=O)c(OC)c(-c3ccc(OC)c(OC)c3)oc2c1 do in these assays?
TDP1 cell CPT: inconclusive; IL-1B inflam inh: inconclusive; TDP1 block: 15%[56.1 µM]; CtBP-E1A blk: -14; Six1-Eya2 blk: -7; TDP1 cell noCPT: inconclusive
